Most compounds without a hit are left out; they make up all but 12% or so of the library.
L3MBTL1 inh-1 = L3MBTL1 (human) inhibition; 0.66% of 230,000 active; Potency, µM (top dose mostly 57.1 µM), without a hit: at the top dose activity, negative = inhibition, usual class: inhibitors; AlphaScreen L3MBTL1–H3K9me1 peptide binding; Q9Y468; AID 485360; further: on the % scale 0 is the no-effect control and ±100 the full control effect; nearly all actives have a fitted effect of over 60% in size
Target sequence (Q9Y468 whole entry, looked up): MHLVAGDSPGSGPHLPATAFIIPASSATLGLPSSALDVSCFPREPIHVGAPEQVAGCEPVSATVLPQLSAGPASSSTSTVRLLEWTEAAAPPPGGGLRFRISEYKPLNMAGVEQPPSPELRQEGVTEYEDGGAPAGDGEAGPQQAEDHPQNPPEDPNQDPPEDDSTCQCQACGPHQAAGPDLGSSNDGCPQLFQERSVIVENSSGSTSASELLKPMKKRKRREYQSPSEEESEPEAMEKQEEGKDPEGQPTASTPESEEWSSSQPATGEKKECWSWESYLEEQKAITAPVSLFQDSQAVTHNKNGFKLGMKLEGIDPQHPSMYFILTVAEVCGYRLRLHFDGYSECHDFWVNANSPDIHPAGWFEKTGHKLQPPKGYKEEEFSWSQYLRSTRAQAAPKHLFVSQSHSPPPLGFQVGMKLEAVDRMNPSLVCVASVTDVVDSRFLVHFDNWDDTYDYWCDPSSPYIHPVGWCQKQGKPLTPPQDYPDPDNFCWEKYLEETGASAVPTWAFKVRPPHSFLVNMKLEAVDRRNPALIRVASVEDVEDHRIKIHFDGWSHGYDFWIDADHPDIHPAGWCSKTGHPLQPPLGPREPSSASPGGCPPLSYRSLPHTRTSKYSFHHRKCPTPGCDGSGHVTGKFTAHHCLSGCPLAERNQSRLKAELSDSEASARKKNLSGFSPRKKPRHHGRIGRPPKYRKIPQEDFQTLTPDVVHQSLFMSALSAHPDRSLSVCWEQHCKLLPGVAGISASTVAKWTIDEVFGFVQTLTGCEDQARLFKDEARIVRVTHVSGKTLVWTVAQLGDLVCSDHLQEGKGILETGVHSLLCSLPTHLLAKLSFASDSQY
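L3MBTL1 50 nM + b-AHA-H3(1-15)K9me1 75 nM, 30 min RT; compound added, 30 min RT; streptavidin donor/Ni-chelate acceptor beads 10 ug/mL each final, 30 min RT dark; AlphaScreen read.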
BAZ2B block = blocks human BAZ2B; Q9UIF8; AlphaScreen BAZ2B-H3K14Ac peptide displacement; Potency, µM (highest dose often 114 µM), for inactives: at the highest dose activity change, negative = inhibition, usual class: inhibitors; 4.4% of 360,000 active; AID 504333; further: on the % scale 0 is the no-effect control and ±100 the full control effect; nearly all actives have a fitted effect of over 60% in size
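AlphaScreen displacement: compounds (up to 110uM) incubated 30 min at room temperature with a preformed 50 nM BAZ2B/50 nM biotinylated H3K14Ac peptide complex in PBS pH 7.4 with Tween-20. Donor and acceptor beads at 10 ug/mL final added, 20 min light-protected before reading.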
HP1b binding inh = inhibitors of HP1-beta chromodomain binding to methylated histone tails | P83916 | 0.56% of 390,000 active | AlphaScreen HP1-beta / biotin-H3K9me3 peptide binding | Potency, µM (series often up to 114 µM), for the others: top-dose activity change, negative = inhibition, most hits filed as inhibitors; further: nearly all actives have a fitted effect of over 70% in size
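Compound inhibition of the preformed complex between 50 nM HP1-beta and 50 nM biotinylated H3K9me3 peptide was read by AlphaScreen. Buffer was PBS pH 7.4 with 0.01% Tween-20. Incubations ran 30 min at room temperature, with 10 ug/mL donor/acceptor beads.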
JMJD2A Tudor inh = JMJD2A Tudor domain (human) inhibition; O75164; AlphaScreen JMJD2A-Tudor / H3K4me3 peptide binding; Potency, µM (titrated, usually from 114 µM), for inactives: at the highest dose activity change, negative = inhibition, most hits filed as inhibitors; 4.4% of 390,000 active; AID 504339; further: on the % scale 0 is the no-effect control and ±100 the full control effect; nearly all actives have a fitted effect of over 50% in size
Sfp PPTase inh = blocks B. subtilis Sfp PPTase activity. Biochemical Sfp PPTase activity, qHTS. Potency, µM, for inactives: largest response in the series, negative = inhibition, hits mostly inhibitors. 3.5% of 310,000 active. AID 1490;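 further: the enzyme is Sfp with the accession as filed and its product quenches rhodamine fluorescence; 0% = enzyme reaction without inhibitor and -100% = no enzyme wells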
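Compounds were incubated with enzyme (final 15 nM) for 15 min at room temperature before substrate addition started the reaction. Fluorescence at 525 nm excitation, 598 nm emission was recorded immediately and after 30 minutes.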
G9a block = inhibitors of human histone lysine methyltransferase G9a. Q96KQ7. G9a H3K9 monomethylation, AlphaScreen, 2 h. Potency, µM (doses to about 102 µM), for the others: at the highest dose activity, negative = inhibition, hits mostly inhibitors. 8.8% of 350,000 active. AID 504332; further: on the % scale 0 is the no-effect control and ±100 the full control effect; nearly all actives have a fitted effect of over 75% in size
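Enzyme 20 nM + cpd, 15 min RT; add b-H3K9 pep 500 nM / SAM 20 uM; 2 h RT; anti-H3K9me1 Ab 0.5 ug/mL + SA donor / anti-rabbit acceptor beads 20 ug/mL each, 10 min; AlphaScreen read.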
L3MBTL1 inh-2 = blocks human L3MBTL1 methyl-lysine binding. shares compounds with L3MBTL1 inh-1. 91% of 500 active. L3MBTL1 methyl-lysine binding inhibition, biochemical qHTS. Potency, µM, most hits filed as inhibitors; further: nearly all actives have a fitted effect of over 70% in size
L3MBTL1 ctr = interferes with AlphaScreen signal in L3MBTL1 counterscreen; shares compounds with L3MBTL1 inh-1; AlphaScreen counterscreen, signal inhibition; Potency, µM (series often up to 57.1 µM), for inactives: at the highest dose activity change, negative = inhibition, hits mostly inhibitors; 500 tested, under 10 active; further: 0% is about no effect
* marks the source's active call; other numbers are inactive results; ? = inconclusive; · = not tested or not shown; [ ] = another dose, or the depositor's remark. The call rests on the fitted dose curve; in most records, active means well fitted curve in the direction sought with a large enough effect; inconclusive means small, poorly fitted or top-dose-only effect, or another doubt; inactive means no such curve, though single readings can be large; an effect the other way counts as inactive or inconclusive. Potency means the concentration at half of the fitted maximal effect.

SMILES	L3MBTL1 inh-1	BAZ2B block	HP1b binding inh	JMJD2A Tudor inh	Sfp PPTase inh	G9a block	L3MBTL1 inh-2	L3MBTL1 ctr
O=C(O)CCCN1C(=O)/C(=C\c2ccco2)SC1=S	25µM*	?	?	79µM*	18µM*	45µM*	?	1%
O=C(O)CN1C(=O)/C(=C/c2ccc(SCc3ccccc3)o2)SC1=S	2.2µM*	25µM*	?	56µM*	14µM*	18µM*	4.7*	?
O=c1c2ccccc2nc2n1CCC2	28µM*	14µM*	-57%	14µM*	?	-22%[0.501 µM]	24*	?
CCOc1ccc(OCc2ccc(C(=O)O)o2)cc1	32µM*	?	8%	-34%	9%	?	11*	1%
O=C(NCCC1CCCCN1S(=O)(=O)c1ccccc1)C(=O)NC1CCCC1 (stereo not drawn)	8%	-4%	28%	-7%	·	-2%[0.501 µM]	·	·
O=C(O)c1cccc(-n2cccc2/C=C/[N+](=O)[O-])c1	2.8µM*	32µM*	20µM*	22µM*	32µM*	10µM*	1.7*	5%
COc1cccc(CCNC(=O)c2c(O)nc3cc(C)ccn3c2=O)c1	·	5%	8%	-20%	·	6%[59 µM]	·	·
COc1ccccc1N1CCN(C(=O)c2ccc3nc(-c4ccco4)c(-c4ccco4)nc3c2)CC1	28µM*	?	-29%	?	-7%	10µM*	19*	-2%
N#C/C(=C\c1ccc(O)c(O)c1)C(=O)c1ccc(O)c(O)c1	0.5µM*	2.2µM*	?	0.71µM*	·	2.2µM*	0.075*	?
OCc1ccccc1OCCCN1CCC(Cc2ccccc2)CC1	4%	?	?	22µM*	3%	35µM*	·	·
Cc1ccc2c(c1)-c1ccccc1S(=O)(=O)N2	·	-5%	25%	-5%	12%	-10%[12.7 µM]	·	·
Cc1cccc(CNc2ncncc2-c2cccc(NS(C)(=O)=O)c2)c1	·	·	·	·	-24%	·	·	·
COc1ccc(OC)c(NC(=O)CC2SC(=Nc3ccccc3)N(CCc3ccccn3)C2=O)c1 (stereo not drawn)	0%	?	6%	?	4%	?	·	·
Cc1c(C(=O)Nc2ccc(S(N)(=O)=O)cc2)oc2ccc(Cl)cc12	3%	-6%	0%	-15%[57.1 µM]	-7%	·	·	·
Cc1ccc(C(=O)Nc2nc(C)c(C(=O)N(C)C)s2)o1	·	-12%	20%	-21%	2%	-18%	·	·
O=C(O)c1cccc(-n2cccc2/C=C\[N+](=O)[O-])c1	32µM*	?	?	22µM*	-13%	·	21*	14%
CCOc1ccccc1NC(=O)c1nnn(CC(=O)Nc2ccc(OC)c(OC)c2)c1N	·	10%[57.1 µM]	-4%	-19%	·	1%[59 µM]	·	·
CC(=O)c1ccc(N2CCN(C(=O)CNS(=O)(=O)c3ccc4c(c3)OCCCO4)CC2)c(F)c1	-9%	20%	17%	-7%	·	-18%	·	·
COc1ccc(C2=Nn3c(nnc3-c3ccccn3)SC2)cc1OC	25µM*	20µM*	47%	45µM*	-17%	?	?	-19%
COC(=O)c1ccc(C(NC(=O)OCc2ccccc2)/C(F)=C/[C@@H](C)C(=O)NCc2cccnc2)cc1 (stereo partly drawn)	·	·	·	·	13%	·	·	·
Cc1nnc(N2C(=O)c3oc4ccccc4c(=O)c3C2c2ccco2)s1 (stereo not drawn)	22µM*	-13%	25%	-30%	?	20µM*	?	8%
Oc1c(Br)cc(Br)cc1CNc1cccc2cccnc12	35µM*	?	-16%	?	40µM*	·	?	-17%
CCOc1ccc(OCCC(=O)OCC(=O)N2CCN(c3ccc(OC)cc3)CC2)cc1	-1%	3%	15%	5%	·	-44%	·	·
O=C(CCC(=O)Nc1ccccc1)N/N=C/c1ccncc1	23%	1%	7%	-17%[11.4 µM]	?	20%[59 µM]	·	·
COc1ccc(S(=O)(=O)N2CCOCC2)cc1NC(=O)CSc1nnc2ccccn12	0%	-11%	·	·	12%	-12%	·	·
SMILES	L3MBTL1 inh-1	BAZ2B block	HP1b binding inh	JMJD2A Tudor inh	Sfp PPTase inh	G9a block	L3MBTL1 inh-2	L3MBTL1 ctr
Oc1[nH]c2ccccc2c1N=NC(=S)N1CCOCC1	28µM*	22µM*	-19%	7.1µM*	-28%	32µM*	21*	?
O=c1cc(C(F)(F)F)nc(-n2[nH]c3c(c2=O)CCCC3)[nH]1	8.9µM*	2.5µM*	26%	-2%[57.1 µM]	-17%	?	?	46%
Cc1ccc(NC(=O)Cn2nnc(-c3nc(-c4ccncc4)no3)c2N)c(C)c1	·	-4%	11%	-11%	·	-6%[59 µM]	·	·
COc1ccc(C(N)c2nccc3cc(OC)c(OC)cc23)cc1OC (stereo not drawn)	28µM*	14µM*	48%	56µM*	-2%	·	12*	?
CC(C)S(=O)(=O)C1=NSC2=NC(=O)/C(=C\c3ccc(-c4cccc(C(=O)O)c4)o3)C(=N)N21	13µM*	79µM*	10%	?	14µM*	40µM*	3.8*	-19%
CNC(=O)CN1C(=O)c2cccc3cccc1c23	·	11%	24%	3%	-3%	12%[12.7 µM]	·	·
Nc1cc2c(cc1[N+](=O)[O-])OCO2	32µM*	56µM*	-12%	?	2%	50µM*	8.4*	10%
OC(CCCC(O)c1ccccc1)c1ccccc1 (stereo not drawn)	·	·	24%	-1%	·	·	·	·
COc1ccc(Cc2nnc(NC(=O)Cc3cccs3)s2)cc1OC	6.3µM*	28µM*	?	-35%[57.1 µM]	-26%	?	11*	-7%
Cc1ccc(S(=O)(=O)Cc2ccc(C(=O)N3CCN(Cc4ccccc4)CC3)o2)cc1	32µM*	50µM*	·	·	-15%	45µM*	15*	3%
O=C(c1ccc(=O)oc1)N1CCCc2ccccc21	18µM*	45µM*	-49%	50µM*	?	?	1.5*	-3%
COc1ccc(-c2nc3cnc(Oc4cccc(Cl)c4)nc3n(CCC#N)c2=O)cc1	·	·	·	·	8%	2%[0.501 µM]	·	·
O=C(NCc1ccccn1)c1ccc(=O)oc1	16µM*	6.3µM*	18%	8.9µM*	89µM*	3.2µM*	21*	26%
COc1cccc(OC)c1OCCCOc1cccc2cccnc12	-3%	-19%	24%	-14%	9%	15%	·	·

Assay outcomes: PubChem BioAssay, National Center for Advancing Translational Sciences (NCATS)
